Source: PubChem BioAssay AID1159580 (chemical genetic matrix, 2015)
Hit rate of the full screen: of about 5,500 compounds, about 2,000 (36%) were called active. About 18% were inconclusive and are not listed. No stated cut-off is given here; in the data, active means normalized growth mostly below about 0.91 (no sharp cut-off); inconclusive means no clear call, values can overlap the other calls; inactive means mostly above about 0.92. The list shows a part of the results.

Assay: chemical genetic growth profiling, strain panel (AID 1159580);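 further: tested at 20 µM; growth read once vehicle control cultures reached saturation at 30 °C; 1 = growth at the plate median or of vehicle wells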
Settings: growth OD

Measured: normalized growth

CCCCC(=O)O[C@]1(C(=O)CO)[C@@H](C)CC2C3CCC4=CC(=O)C=C[C@]4(C)[C@@]3(F)C(O)C[C@@]21C (some centres undefined)
inactive: S. cerevisiae deletion strains, locus YKL009W, strain mrt4, stronger effect = lower value 0.969 | S. cerevisiae deletion strains, locus YKL068W, stronger effect = lower value 0.991 | S. cerevisiae deletion strains, locus YKL085W, strain MDH1 (second series), stronger effect = lower value 0.987 | S. cerevisiae deletion strains, locus YKL085W, strain MDH1, stronger effect = lower value 0.987 | S. cerevisiae deletion strains, locus YKL160W, strain elf1, stronger effect = lower value 0.958 | S. cerevisiae deletion strains, locus YKL190W, strain CNB1, stronger effect = lower value 0.999 | S. cerevisiae deletion strains, locus YKR001C, strain vps1, stronger effect = lower value 0.972 | S. cerevisiae deletion strains, locus YKR026C, strain gcn3, stronger effect = lower value 0.97 | S. cerevisiae deletion strains, locus YKR091W, strain srl3, stronger effect = lower value 0.986 | S. cerevisiae deletion strains, locus YLL001W, strain dnm1, stronger effect = lower value 0.919 | S. cerevisiae deletion strains, locus YLL026W, stronger effect = lower value 0.964 | S. cerevisiae deletion strains, locus YLL041C, strain sdh2, stronger effect = lower value 0.991 | S. cerevisiae deletion strains, locus YLR027C, strain aat2, stronger effect = lower value 0.977 | S. cerevisiae deletion strains, locus YLR039C, strain RIC1, stronger effect = lower value 1.07 | S. cerevisiae deletion strains, locus YLR058C, strain SHM2, stronger effect = lower value 0.95 | S. cerevisiae deletion strains, locus YLR102C, strain apc9, stronger effect = lower value 1 | S. cerevisiae deletion strains, locus YLR113W, strain HOG1, stronger effect = lower value 0.956 | S. cerevisiae deletion strains, locus YLR221C, strain rsa3, stronger effect = lower value 0.993 | S. cerevisiae deletion strains, locus YLR258W, strain gsy2, stronger effect = lower value 0.99 | S. cerevisiae deletion strains, locus YLR262C, strain YPT6 (second series), stronger effect = lower value 0.948 | S. cerevisiae deletion strains, locus YLR262C, strain YPT6, stronger effect = lower value 1.01 | S. cerevisiae deletion strains, locus YLR268W, strain sec22, stronger effect = lower value 0.96 | S. cerevisiae deletion strains, locus YLR320W, strain mms22, stronger effect = lower value 0.996 | S. cerevisiae deletion strains, locus YLR330W, strain CHS5, stronger effect = lower value 0.99 | S. cerevisiae deletion strains, locus YLR342W, strain FKS1 (second series), stronger effect = lower value 1 | S. cerevisiae deletion strains, locus YLR342W, strain FKS1, stronger effect = lower value 0.973 | S. cerevisiae deletion strains, locus YLR357W, strain rsc2, stronger effect = lower value 1 | S. cerevisiae deletion strains, locus YLR370C, strain arc18, stronger effect = lower value 0.977 | S. cerevisiae deletion strains, locus YLR371W, strain rom2, stronger effect = lower value 0.984 | S. cerevisiae deletion strains, locus YLR384C, strain iki3, stronger effect = lower value 0.963 | S. cerevisiae deletion strains, locus YLR418C, strain cdc73, stronger effect = lower value 0.973 | S. cerevisiae deletion strains, locus YML016C, strain PPZ1, stronger effect = lower value 0.987 | S. cerevisiae deletion strains, locus YML032C, strain rad52, stronger effect = lower value 1 | S. cerevisiae deletion strains, locus YML120C, strain ndi1, stronger effect = lower value 0.998 | S. cerevisiae deletion strains, locus YML124C, strain tub3, stronger effect = lower value 1.01 | S. cerevisiae deletion strains, locus YMR058W, strain fet3, stronger effect = lower value 0.981 | S. cerevisiae deletion strains, locus YMR078C, strain ctf18, stronger effect = lower value 0.98 | S. cerevisiae deletion strains, locus YMR125W, strain sto1, stronger effect = lower value 0.99 | S. cerevisiae deletion strains, locus YMR129W, stronger effect = lower value 0.988 | S. cerevisiae deletion strains, locus YMR205C, strain PFK2, stronger effect = lower value 0.984 | S. cerevisiae deletion strains, locus YMR223W, strain ubp8, stronger effect = lower value 0.974 | S. cerevisiae deletion strains, locus YMR231W, strain pep5, stronger effect = lower value 0.979 | S. cerevisiae deletion strains, locus YMR307W, strain GAS1, stronger effect = lower value 0.968 | S. cerevisiae deletion strains, locus YNL067W, strain RPL9B, stronger effect = lower value 0.964 | S. cerevisiae deletion strains, locus YNL071W, strain lat1, stronger effect = lower value 0.918 | S. cerevisiae deletion strains, locus YNL128W, strain TEP1, stronger effect = lower value 0.968 | S. cerevisiae deletion strains, locus YNL153C, strain GIM3, stronger effect = lower value 0.923 | S. cerevisiae deletion strains, locus YNL183C, strain NPR1, stronger effect = lower value 0.933 | S. cerevisiae deletion strains, locus YNL209W, strain ssb2, stronger effect = lower value 0.975 | S. cerevisiae deletion strains, locus YNL233W, strain BNI4, stronger effect = lower value 0.963 | S. cerevisiae deletion strains, locus YNL248C, strain rpa49, stronger effect = lower value 0.967 | S. cerevisiae deletion strains, locus YNL250W, strain rad50, stronger effect = lower value 0.978 | S. cerevisiae deletion strains, locus YNL271C, strain bni1, stronger effect = lower value 0.971 | S. cerevisiae deletion strains, locus YNL298W, strain CLA4, stronger effect = lower value 0.977 | S. cerevisiae deletion strains, locus YNL307C, strain MCK1, stronger effect = lower value 0.979 | S. cerevisiae deletion strains, locus YNL322C, strain KRE1 (second series), stronger effect = lower value 0.954 | S. cerevisiae deletion strains, locus YNR049C, strain mso1, stronger effect = lower value 0.983 | S. cerevisiae deletion strains, locus YNR052C, strain pop2, stronger effect = lower value 0.979 | S. cerevisiae deletion strains, locus YOL006C, strain TOP1, stronger effect = lower value 0.98 | S. cerevisiae deletion strains, locus YOL012C, strain htz1 1.06 | S. cerevisiae deletion strains, locus YOL147C, strain pex11, stronger effect = lower value 0.989 | S. cerevisiae deletion strains, locus YOR001W, strain rrp6, stronger effect = lower value 0.938 | S. cerevisiae deletion strains, locus YOR061W, strain CKA2, stronger effect = lower value 0.987 | S. cerevisiae deletion strains, locus YOR069W, strain VPS5, stronger effect = lower value 0.989 | S. cerevisiae deletion strains, locus YOR070C, strain gyp1, stronger effect = lower value 0.986 | S. cerevisiae deletion strains, locus YOR080W, strain dia2, stronger effect = lower value 0.965 | S. cerevisiae deletion strains, locus YOR083W, strain WHI5, stronger effect = lower value 0.956 | S. cerevisiae deletion strains, locus YOR106W, strain vam3, stronger effect = lower value 0.929 | S. cerevisiae deletion strains, locus YOR136W, strain idh2, stronger effect = lower value 0.979 | S. cerevisiae deletion strains, locus YOR144C, strain elg1, stronger effect = lower value 0.994 | S. cerevisiae deletion strains, locus YOR184W, strain ser1, stronger effect = lower value 0.984 | S. cerevisiae deletion strains, locus YOR231W, strain MKK1, stronger effect = lower value 0.976 | S. cerevisiae deletion strains, locus YOR265W, strain rbl2, stronger effect = lower value 0.981 | S. cerevisiae deletion strains, locus YOR270C, strain vph1, stronger effect = lower value 0.88 | S. cerevisiae deletion strains, locus YOR290C, strain snf2, stronger effect = lower value 1.01 | S. cerevisiae deletion strains, locus YOR316C, strain cot1, stronger effect = lower value 0.988 | S. cerevisiae deletion strains, locus YPL051W, strain arl3, stronger effect = lower value 0.993 | S. cerevisiae deletion strains, locus YPL055C, strain LGE1, stronger effect = lower value 0.975 | S. cerevisiae deletion strains, locus YPL078C, strain atp4, stronger effect = lower value 0.927 | S. cerevisiae deletion strains, locus YPL106C, strain sse1, stronger effect = lower value 1.01 | S. cerevisiae deletion strains, locus YPL240C, strain hsp82, stronger effect = lower value 0.967 | S. cerevisiae deletion strains, locus YPL241C, strain CIN2, stronger effect = lower value 1 | S. cerevisiae deletion strains, locus YPL256C, strain CLN2, stronger effect = lower value 0.973 | S. cerevisiae deletion strains, locus YPR119W, strain clb2, stronger effect = lower value 0.993 | S. cerevisiae deletion strains, locus YPR141C, strain kar3, stronger effect = lower value 0.968 | S. cerevisiae deletion strains, locus YPR163C, strain tif3, stronger effect = lower value 0.985 | S. cerevisiae deletion strains, locus YPR167C, strain met16, stronger effect = lower value 0.984 | S. cerevisiae deletion strains, strain wtn01, stronger effect = lower value 0.992 | S. cerevisiae strains, strain wild type, stronger effect = lower value 0.985
